# This is a sample that favours compounds with a hit; in the whole collection about 12% have one here.
# BAZ2B inh: blocks human BAZ2B; AlphaScreen BAZ2B-H3K14Ac peptide displacement; AID 504333; 360,000 tested, 4.4% active; Q9UIF8; Potency, µM (titrated, usually from 114 µM), for the others: at the highest dose activity change, negative = inhibition, most hits filed as inhibitors; note: % is set by controls: 0 for no effect and ±100 for the full control effect; nearly all actives have a fitted effect of over 60% in size
#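 In this displacement format the biotinylated H3(5-23) peptide acetylated at Lys14 serves as ligand at 50 nM, with BAZ2B at 50 nM in PBS pH 7.4 containing 0.01% Tween-20. Donor and acceptor beads are 10 ug/mL final.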
# Sfp PPTase inh: Sfp phosphopantetheinyl transferase inhibition; Q9F4F7; Biochemical Sfp PPTase activity, qHTS; Potency, µM, inactives show largest response in the series, negative = inhibition, most hits filed as inhibitors; 310,000 tested, 3.5% active;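 note: the enzyme is Sfp with the accession as filed and its product quenches rhodamine fluorescence; 0% = enzyme reaction without inhibitor and -100% = no enzyme wells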
#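 Buffer: 50 mM Hepes-Na pH 7.6, 10 mM MgCl2, 0.01% Nonidet P-40, 0.01% BSA. Enzyme 15 nM, pre-exposed to compound 15 min; substrates then added and fluorescence change tracked over 30 min.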
# HP1b chromo inh: inhibitors of HP1-beta chromodomain binding to methylated histone tails. 390,000 tested, 0.56% active. P83916. Potency, µM (series often up to 114 µM), inactives show at the top dose activity change, negative = inhibition, usual class: inhibitors. AlphaScreen HP1-beta / biotin-H3K9me3 peptide binding. AID 540317; note: nearly all actives have a fitted effect of over 70% in size
#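 AlphaScreen: HP1-beta (50 nM) preformed 30 min with biotin-H3(1-18)K9me3 peptide (50 nM) in PBS pH 7.4, 0.01% Tween-20. Compound added for 30 min at RT, then streptavidin donor/nickel chelate acceptor beads (10 ug/mL) for 30 min.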
# G9a block: blocks human histone lysine methyltransferase G9a | Q96KQ7 | G9a H3K9 monomethylation, AlphaScreen, 2 h | Potency, µM (top dose mostly 102 µM), without a hit: at the highest dose activity, negative = inhibition, usual class: inhibitors | 350,000 tested, 8.8% active | AID 504332; note: % is set by controls: 0 for no effect and ±100 for the full control effect; nearly all actives have a fitted effect of over 75% in size
#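 AlphaScreen detection with an anti-monomethyl H3K9 antibody quantified product after a 2 h room-temperature reaction containing 500 nM biotinylated H3K9 peptide, 20 µM SAM and 20 nM enzyme, which had been preincubated 15 min with compound.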
# PLK1 PBD block: blocks phosphopeptide binding to human PLK1 polo-box domain | AID 720504 | Plk1 PBD binding of FITC phosphopeptide, fluorescence polarization | Potency, µM, for inactives: max response, negative = inhibition, usual class: inhibitors | 360,000 tested, 2.8% active | P53350; note: series mostly up to about 57 µM; % is set by controls: 0 for no effect and ±100 for the full control effect; nearly all actives have a fitted effect of over 65% in size
# JMJD2A Tudor inh: blocks the human JMJD2A Tudor domain. O75164. AlphaScreen JMJD2A-Tudor / H3K4me3 peptide binding. Potency, µM (top dose mostly 114 µM), inactives show at the top dose activity change, negative = inhibition, actives largely listed as inhibitors. 390,000 tested, 4.4% active. AID 504339; note: % is set by controls: 0 for no effect and ±100 for the full control effect; nearly all actives have a fitted effect of over 50% in size
# * hit, by the source's call; ? = inconclusive; / = not tested or not shown; [ ] = remark or other dose. Calls come from the whole dose curve; as a rule, active = well fitted curve in the direction sought with a large enough effect; inconclusive = small, poorly fitted or top-dose-only effect, or another doubt; inactive = no such curve, though single readings can be large; an effect the other way counts as inactive or inconclusive. Potency is the fitted concentration of half-maximal effect.
SMILES,BAZ2B inh,Sfp PPTase inh,HP1b chromo inh,G9a block,PLK1 PBD block,JMJD2A Tudor inh
Cc1cccc(C)c1OCc1nc2c3cnn(-c4cccc(F)c4)c3ncn2n1,2.8%,/,38.4%,-0.7%[59 µM],/,3.5%
Cc1cccc(N(Cc2cc(=O)[nH]c3ccccc23)C(=O)CCl)c1,-16.9%,?,-2.5%,5.62µM*,-9.9%,56.2µM*
Cc1cc(C(=O)CSc2nc3ccccc3[nH]2)c(C)n1C,?,-90.0%,?,?,-18.9%,56.2µM*
Fc1ccc(C(c2nnc(-c3ccccc3)o2)N2CCN(c3ccccc3)CC2)c(Cl)c1 (centres undefined),-31.2%,/,-20.0%,2.9%[59 µM],/,-26.7%
Nc1nc(N2CCN(C/C=C/c3ccccc3)CC2)nc2ccccc12,-36.8%,-2.3%,26.0%,?,26.7µM*,-15.8%[11.4 µM]
Cc1ccc(NC(=O)c2ccco2)nc1,/,/,23.3%,/,-3.2%,-3.4%
CN(CC1CCCN(CCc2ccc(Cl)cc2)C1)C(=O)c1ccco1 (centres undefined),/,/,7.5%,/,-3.1%,-9.6%
O=C(NCCc1ccccc1)c1cc2sccc2n1Cc1ccccc1,89.1µM*,-0.9%,-7.3%,2.7%,?,?
O=C(NCCc1c[nH]c2ccccc12)c1cc([N+](=O)[O-])cc([N+](=O)[O-])c1,-3.2%,1.0%,30.0%,10µM*,-8.5%,-24.4%
CCN(CC)C(=O)C1=C(C)N(Cc2ccc(OC)cc2)C(=O)C(CC(=O)NCCc2ccccn2)C1 (centres undefined),/,/,/,/,-4.5%,/
COc1ccc(S(=O)(=O)Nc2nnc(C(C)C)s2)cc1,8.4%,-4.6%,-3.4%,?,?,?
CCOc1ccc2oc(=O)cc(CN3CCN(C(=O)c4cccc(F)c4)CC3)c2c1,-1.7%,/,17.9%,-8.5%[59 µM],/,-17.0%
CN1Cc2cc(C(=O)c3cc(Cl)cc(CSc4ncccn4)c3O)cnc2NC1=O,-30.3%,1.8%,/,50.1µM*,/,/
CCOCc1nnc(NC(=O)c2cccc(OC)c2)s1,?,11.2%,16.0%,50.1µM*,-25.9%,-5.4%
CC(=O)Nc1ccc(S(=O)(=O)N2CCc3nc(COc4ccccc4)c4c(c3C2)CO[C@@H](C)C4)cc1,/,22.7%,/,/,/,/
C#CCOCCOCCOCCNc1nc(N2CCN(C(=O)[C@H](CCCCN)n3cc([C@@H](N)CC(N)=O)nn3)CC2)nc(N2CCN(C(=O)[C@H](CCCCN)n3cc([C@@H](N)CC(N)=O)nn3)CC2)n1,/,/,39.5%,/,-28.8%,79.4µM*
COc1cc2c3nnc(-c4ccc(F)cc4)c-3cn(Cc3cccc(F)c3)c2cc1OC,/,44.7µM*,-32.4%,44.7µM*,?,?
Cc1cc(C)n2nc(C(=O)N3CCOCC3)nc2n1,-7.7%,5.3%,22.1%,-30.5%[59 µM],-14.8%,-4.7%[57.1 µM]
CCOc1ccc(NC(=O)c2nn(C)c(C(=O)Nc3ccc(OCC)cc3)c2[N+](=O)[O-])cc1,9.9%,21.3%,6.8%,-8.6%[0.501 µM],-1.6%,-12.2%
Cc1ccc(NC(=O)CSCc2ccco2)cc1,-20.3%,-2.3%,14.4%,-39.3%,-13.8%,-22.9%
COc1ccccc1NS(=O)(=O)c1cc(NC(=S)NCCN2CCOCC2)ccc1N1CCOCC1,?,-106.1%,?,10µM*,5.32µM*,?
COc1cc(C(=O)NC(=S)NNC(=O)c2ccc3c(c2)OCO3)cc(OC)c1OC,-4.9%,10.3%,8.7%,35.5µM*,-2.6%,-13.4%
O=C1C=CN2CCCCC2CC1 (centres undefined),/,/,-0.1%,/,-17.8%,?
Nc1ccc2c(c1)ncn2CCCn1cnc2cc(N)ccc21,79.4µM*,11.0%,21.8%,-29.0%[59 µM],1.2%,44.7µM*
CC1(O)C(=O)C=C2C=C(CCCCOCc3ccccc3)OC=C2C1=O (centres undefined),/,3.4%,/,/,/,/
CCCCc1ccc(N=N/C(C(=O)Nc2ccc(NC(C)=O)cc2OC)=C(/C)O)cc1,?,-14.3%,-20.4%,35.5µM*,-7.2%,?
COc1cccc(C(=O)Nc2nnc(-c3cccs3)s2)c1,-4.0%,-14.6%,8.8%,10µM*,-16.0%,3.4%
CCCCC(=O)O[C@]1(C(=O)CO)CCC2C3CCC4=CC(=O)CCC4(C)C3C(O)CC21C (some centres undefined),/,17.3%,/,-3.0%[12.7 µM],/,/
O=C(Nc1ncccn1)c1ccc(C(F)(F)F)cc1,-4.5%,-2.5%,28.7%,0.6%,0.2%,3.4%

# Screens as filed in PubChem BioAssay.
